An excerpt weighted towards active compounds, which were near 3.5% of everything screened.
FBW7 activator: activators of human E3 ligase FBW7 | AID 1259310 | AlphaScreen FBW7–phospho-cyclin E peptide binding, activator screen | Q969H0 | normalized activity (activation), % at 26.1 µM | 650,000 compounds, 0.13% hits; in the data active = normalized activity above about 1.9%;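 also: purified mutant Fbw7 with reduced substrate affinity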
TEAD-YAP inh: TEAD-YAP interaction inhibition | 640,000 compounds, 1.4% hits | inhibition, % at 9.12 µM | HEK-TIYL cells, TEAD-Gal4/YAP UAS-luciferase luminescence | AID 1259422; in the data active = inhibition above about 32%;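 also: 0% = median of test compound wells and 100% = reference inhibitor wells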
MITF primary: inhibitors of human MITF. 650,000 compounds, 0.91% hits. AlphaScreen MITF homodimerization, bead proximity signal. inhibition, % at 2.6 µM. AID 1259374. O75030; in the data active = inhibition above about 50%;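 also: 0% = vehicle wells with protein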
GPR151 activ: activators of human GPR151 | PathHunter beta-arrestin GPR151 cells, luminescence | activation, % at 11.2 µM | 650,000 compounds, 1% hits | AID 1508602; in the data active = activation above about 4.9%;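 also: 0% = median of compound wells and 100% = cells with positive control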
Target sequence (Q8TDV0 whole entry, looked up): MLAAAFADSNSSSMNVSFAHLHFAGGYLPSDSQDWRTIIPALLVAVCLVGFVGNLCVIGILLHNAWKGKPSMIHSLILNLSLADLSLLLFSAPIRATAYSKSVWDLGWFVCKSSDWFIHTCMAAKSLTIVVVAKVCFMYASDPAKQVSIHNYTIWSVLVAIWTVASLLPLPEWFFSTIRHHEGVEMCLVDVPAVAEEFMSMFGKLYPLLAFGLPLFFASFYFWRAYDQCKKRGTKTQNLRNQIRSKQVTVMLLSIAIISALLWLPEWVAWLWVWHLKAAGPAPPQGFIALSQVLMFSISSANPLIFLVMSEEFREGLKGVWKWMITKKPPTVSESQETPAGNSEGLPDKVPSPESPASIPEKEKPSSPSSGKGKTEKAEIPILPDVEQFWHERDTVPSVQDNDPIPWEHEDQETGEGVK
Starred values were filed as active, the others as inactive.

How did CCC(C)NC(=O)Cn1c(=O)n(-c2ccccc2)c(=O)c2sccc21 (centres undefined) do in these assays?
FBW7 activator: 0; TEAD-YAP inh: 8; MITF primary: 8; GPR151 activ: 1

How did O=C(Nc1cccc(O)c1)c1cc(-c2ccc(O)cc2)on1 do in these assays?
FBW7 activator: 0; TEAD-YAP inh: 65*; MITF primary: 5; GPR151 activ: -3

What do the screens show for `c1ccc(-n2cnc3c(NCCN4CCOCC4)nc(-c4ccc(N5CCOCC5)nc4)nc32)cc1`?
FBW7 activator: 0; TEAD-YAP inh: 59*; MITF primary: 2; GPR151 activ: 0

What do the screens show for `O=C(N/N=C/c1cc(Br)cc([N+](=O)[O-])c1O)c1cccc2ccccc12`?
FBW7 activator: 1; TEAD-YAP inh: 0; MITF primary: 7; GPR151 activ: 0

Results for C=CCN1C(=O)C2(NC(=O)c3ccccc3N2)c2ccccc21 (centres undefined) ?
FBW7 activator: 1; TEAD-YAP inh: 66*; MITF primary: 13; GPR151 activ: 0

What do the screens show for `Cc1cc(S(=O)(=O)O)ccc1N1N=C(C(=O)O)CC1=O`?
FBW7 activator: -2; TEAD-YAP inh: 2; MITF primary: 71*; GPR151 activ: 0

How did O=C(NC1CCCC1)c1cc(F)c(F)cc1Cl do in these assays?
FBW7 activator: 0; TEAD-YAP inh: -3; MITF primary: 8; GPR151 activ: 0

How did N#Cc1c(-c2cccs2)cc(C2CC2)nc1SCc1ccc([N+](=O)[O-])cc1 do in these assays?
FBW7 activator: 0; TEAD-YAP inh: 2; MITF primary: 4; GPR151 activ: 0

Results for CC(C)c1ccc(NS(=O)(=O)c2cccc3cnccc23)cc1 ?
FBW7 activator: 0; TEAD-YAP inh: 56*; MITF primary: 17; GPR151 activ: 0

Results for CCOC(=O)c1cccc(Nc2cc(C)nc3c(C)cc(C)cc23)c1 ?
FBW7 activator: 1; TEAD-YAP inh: -9; MITF primary: 17; GPR151 activ: 1

How did CCc1ccc2oc(-c3ccc(NC(=O)c4ccc5c(c4)OCCO5)cc3)nc2c1 do in these assays?
FBW7 activator: 1; TEAD-YAP inh: 39*; MITF primary: -3; GPR151 activ: 0

What do the screens show for `COc1cccc(C2C3=C(NCCN=C3c3ccc(Cl)cc3)C(=O)N2c2ccccc2)c1` (centres undefined)?
FBW7 activator: 0; TEAD-YAP inh: 58*; MITF primary: 6; GPR151 activ: 1

What do the screens show for `Cc1cccc(OCC(=O)Nc2nccs2)c1C`?
FBW7 activator: 0; TEAD-YAP inh: 32*; MITF primary: 7; GPR151 activ: -5

How did Cc1ccc(C2=N/C(=C\c3ccccc3OC(=O)c3ccc(Br)cc3)C(=O)O2)cc1 do in these assays?
FBW7 activator: 0; TEAD-YAP inh: 37*; MITF primary: -7; GPR151 activ: 0

What do the screens show for `NNC(=O)Nc1cccc2nsnc12`?
FBW7 activator: 2; TEAD-YAP inh: 66*; MITF primary: 11; GPR151 activ: -2

How did COc1cc(OC)c(OC)cc1CN1CCC(O)CC1 do in these assays?
FBW7 activator: 0; TEAD-YAP inh: 16; MITF primary: 22; GPR151 activ: 1

How did O=C1COc2ccc(C(=O)COC(=O)CNC(=O)c3cc(Cl)cc([N+](=O)[O-])c3)cc2N1 do in these assays?
FBW7 activator: 0; TEAD-YAP inh: -3; MITF primary: -7; GPR151 activ: 0

How did N#Cc1ccc(OCC(=O)NNC(=O)c2ccc(F)cc2)cc1 do in these assays?
FBW7 activator: 0; TEAD-YAP inh: -8; MITF primary: -6; GPR151 activ: 3

How did Cc1cccc(CN[C@@H]2C[C@@H](C(=O)NC(C)C)N(Cc3cccc(Cl)c3)C2)n1 do in these assays?
FBW7 activator: 0; TEAD-YAP inh: 1; MITF primary: 5; GPR151 activ: 0

What do the screens show for `CCOC(=O)N1CCN(S(=O)(=O)c2ccc(C(=O)Nc3nc4c(OC)cc([N+](=O)[O-])cc4s3)cc2)CC1`?
FBW7 activator: 0; TEAD-YAP inh: 6; MITF primary: 10; GPR151 activ: 0

Results for COc1ccc(-n2ncc3c(Nc4ccc(F)cc4)ncnc32)cc1 ?
FBW7 activator: 0; TEAD-YAP inh: -2; MITF primary: 0; GPR151 activ: 4

Results for CCOC(=O)C1CCCN(Cc2ccccc2)C1 (centres undefined) ?
FBW7 activator: 0; TEAD-YAP inh: -8; MITF primary: 6; GPR151 activ: -1

Results for NS(=O)(=O)c1ccc(Nc2nccc(N[C@@H]3CCCNC3)n2)cc1 ?
FBW7 activator: 0; TEAD-YAP inh: -26; MITF primary: -4; GPR151 activ: -1

Results for CCC(CO)Nc1ccc2ncc(-c3cccc(NS(C)(=O)=O)c3)n2n1 (centres undefined) ?
FBW7 activator: 0; TEAD-YAP inh: 37*; MITF primary: -9; GPR151 activ: 1

How did O=C1OC(Nc2nc3ccccc3s2)c2ccccc21 (centres undefined) do in these assays?
FBW7 activator: 2.0*; TEAD-YAP inh: -4; MITF primary: 10; GPR151 activ: -1

How did CCOc1ccc(S(=O)(=O)Nc2ccc(OC)c(OC)c2)cc1 do in these assays?
FBW7 activator: 1; TEAD-YAP inh: 57*; MITF primary: 23; GPR151 activ: 0

Results for C=CCOC(=O)c1[nH]c2c(c1C)C(=O)CC(c1cccs1)C2 (centres undefined) ?
FBW7 activator: 0; TEAD-YAP inh: 49*; MITF primary: -9; GPR151 activ: 1

Results for O=C1N=C(N2CCCC2)S/C1=C\C=C\c1ccccc1 ?
FBW7 activator: 0; TEAD-YAP inh: 78*; MITF primary: -1; GPR151 activ: 0

Results for O=C(Nc1cnc2ccccc2c1)c1ccc([N+](=O)[O-])cc1Cl ?
FBW7 activator: 0; TEAD-YAP inh: 49*; MITF primary: 1; GPR151 activ: -4

How did COc1cccc(/C=N\NC(=O)c2c(C)nc3cc(C)ccn23)c1O do in these assays?
FBW7 activator: -1; TEAD-YAP inh: 78*; MITF primary: 50; GPR151 activ: -1

How did CC(=O)N1CCc2cc(Br)cc(S(=O)(=O)Nc3ccc(C)cc3)c21 do in these assays?
FBW7 activator: 0; TEAD-YAP inh: -1; MITF primary: 6; GPR151 activ: 2

What do the screens show for `COc1ccc(CCNc2ncnc3scc(-c4ccccc4)c23)cc1OC`?
FBW7 activator: 0; TEAD-YAP inh: 50*; MITF primary: -9; GPR151 activ: 3

What do the screens show for `CN(C)C(=O)c1ccc(C2SCC(=O)N2CCc2ccccc2)cc1` (centres undefined)?
FBW7 activator: 0; TEAD-YAP inh: 2; MITF primary: 11; GPR151 activ: 0

How did NC(=O)c1ccccc1NC(=O)c1cc2cc([N+](=O)[O-])ccc2s1 do in these assays?
FBW7 activator: 0; TEAD-YAP inh: -35; MITF primary: 21; GPR151 activ: -1

Results for CC(OCC(O)CN1CCN(c2ccccc2[N+](=O)[O-])CC1)c1ccc(Cl)cc1 (centres undefined) ?
FBW7 activator: 0; TEAD-YAP inh: -1; MITF primary: 44; GPR151 activ: 2

Results for CCOC(=O)C1=C(N)Oc2cc(O)ccc2C1c1ccccc1Cl (centres undefined) ?
FBW7 activator: 0; TEAD-YAP inh: 2; MITF primary: -3; GPR151 activ: 0

What do the screens show for `COc1cccc(CNC(=O)c2cc3oc4ccccc4c3n2C)c1OC`?
FBW7 activator: 0; TEAD-YAP inh: 36*; MITF primary: 15; GPR151 activ: 0

Screening results from PubChem BioAssay.
